Reference: PubChem BioAssay (Tox21)
Unmarked numbers belong to inactive results. Calls of active or inactive are those of the source. The call rests on the fitted dose curve; in most records, active means well fitted curve in the direction sought with a large enough effect in the repeat runs; inconclusive means weak or mixed curves; inactive means flat fitted curve, though single readings scatter.

Assay: qHTS assay to test for compound auto fluorescence at 535 nm (green) in HEK293 cell free culture (AID 720682)
Settings: cell-free medium, green autofluorescence 485/535 nm, stronger effect = higher value; series mostly up to 91.3 µM; activity change: at the top concentration
Summary of the method: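 DMEM + 10% FBS, cell-free; cpd or DMSO pinned in; Ex485/Em535 read; output as fluorescein-equivalent signal.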
On the % scale 0 is the no-effect control and ±100 the full control effect.

| Compound | activity change | outcome |
| --- | --- | --- |
| CC(=O)NNc1ccccc1 | 0.0233% | – |
| Clc1ccccc1 | -0.0891% | – |
| NNCCO | -0.0219% | – |
| CCOP(=S)(OCC)Oc1ccc(S(C)=O)cc1 (centres undefined) | 0.0438% | – |
| O=C(NC(=O)c1cc(F)c(F)cc1Cl)Nc1cc(F)ccc1N1CCC(C(=O)O)CC1 | 0.11% [at 46 µM] | – |
| C[C@]12C=CC3=C4CCC(=O)C=C4CC[C@H]3[C@@H]1CC[C@@H]2O | 0.147% | – |
| O=C(O)CCCOc1ccc(Cl)cc1Cl | – | inactive |
| CC(C)c1ccc(NC(=O)N(C)C)cc1 | -0.0383% | – |
| CC(=O)OC(c1ccccc1)C(Cl)(Cl)Cl (centres undefined) | 0.0453% | – |
| c1ccc2sc(SNC3CCCCC3)nc2c1 | – | inactive |
| O=[N+]([O-])c1cc(Cl)c(Cl)cc1Cl | -0.111% | – |

Assay: qHTS assay to test for compound auto fluorescence at 590 nm (red) in HEK293 cell free culture (AID 720683)
Settings: cell-free medium autofluorescence, Ex540/Em590 red; series mostly up to 91.3 µM; fluorescence, % of fluorescent control: at the top concentration
Summary of the method: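 Cell-free wells of DMEM with 10% FBS received compound, and intrinsic fluorescence was read at excitation/emission 540/590 nm. Values expressed as equivalence to Rose Bengal sodium.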

| Compound | fluorescence, % of fluorescent control | outcome |
| --- | --- | --- |
| CCc1ccccc1N | 0.0008% | – |
| Cc1cccc(C)c1NC1=NCCCS1 | 0.136% [at 46 µM] | – |
| C[CH2][Hg][S]c1ccccc1C(=O)O | – | inactive |
| CC1(C)[C@H](C(=O)O[C@H](C#N)c2cccc(Oc3ccccc3)c2)[C@@H]1C=C(Br)Br | – | inactive |
| [Cl-].[Cl-].[Hg+2] | – | inactive |
| CN1C(=O)CN=C(c2ccccc2)c2cc([N+](=O)[O-])ccc21 | -0.0674% [at 46 µM] | – |
| C=CCN1C[C@H](C)N([C@H](c2ccc(C(=O)N(CC)CC)cc2)c2cccc(OC)c2)C[C@H]1C | 0.26% [at 46 µM] | – |
| COc1ccc(C(=O)c2c(C)n(CCN3CCOCC3)c3ccccc23)cc1 | -0.119% [at 46 µM] | – |
| O=CC=O | – | inactive |
| C=C(C)C(=O)OCCCCOC(=O)C(=C)C | -0.187% | – |
| CCCCCBr | 0.0648% [at 95.7 µM] | – |
| CC(C)[C@@H](C(=O)O[C@@H](C#N)c1cccc(Oc2ccccc2)c1)c1ccc(Cl)cc1 | – | inactive |
| Nc1ccccc1C(=O)OCCc1ccccc1 | – | inactive |
| O=C(O)C(O)C(O)C(=O)O (centres undefined) | -0.0621% | – |
| CC(C)(C)N(NC(=O)c1ccc(Cl)cc1)C(=O)c1ccccc1 | 0.0362% | – |
| COP(=O)(OC)OC(Br)C(Cl)(Cl)Br (centres undefined) | – | inactive |
| Cc1ncc(C[n+]2csc(CCO)c2C)c(N)n1 | – | inactive |
| Nc1ccc2c(c1)Cc1ccccc1-2 | -0.0404% | – |
| CCC(C)(C)O | 0.0349% | – |

| Compound | fluorescence, % of fluorescent control | outcome |
| --- | --- | --- |
| CCC1(CCC(C)C)C(=O)NC(=O)NC1=O | 0.419% | – |
| CN1CC[C@]23c4c5ccc(O)c4O[C@H]2[C@@H](O)C=C[C@H]3[C@H]1C5 | 0.179% | – |
| NP(N)(=O)NC(=O)c1ccc(F)cc1 | 0.171% [at 46 µM] | – |
| CN(C)c1ccc(N=O)cc1 | – | inactive |
| C[Si](Cn1cncn1)(c1ccc(F)cc1)c1ccc(F)cc1 | – | inactive |
| O=C1NC(=O)C(=O)C(=O)N1 | 0.266% [at 95.7 µM] | – |
| CC(=O)NNc1ccccc1 | -0.0499% | – |
| Clc1ccccc1 | -0.026% | – |
| NNCCO | -0.0232% | – |
| CCOP(=S)(OCC)Oc1ccc(S(C)=O)cc1 (centres undefined) | -0.0554% | – |
| O=C(NC(=O)c1cc(F)c(F)cc1Cl)Nc1cc(F)ccc1N1CCC(C(=O)O)CC1 | 0.158% [at 46 µM] | – |
| C[C@]12C=CC3=C4CCC(=O)C=C4CC[C@H]3[C@@H]1CC[C@@H]2O | 0.357% | – |
| Nc1c(Br)cc(Br)c2c1C(=O)c1ccccc1C2=O | -0.754% [at 18.6 µM] | – |
| O=C(O)CCCOc1ccc(Cl)cc1Cl | – | inactive |
| CC(C)c1ccc(NC(=O)N(C)C)cc1 | 0.0198% | – |
| CC(=O)OC(c1ccccc1)C(Cl)(Cl)Cl (centres undefined) | 0.0746% | – |
| c1ccc2sc(SNC3CCCCC3)nc2c1 | – | inactive |
| NCCc1cc(O)c(O)cc1O | 1.02% [at 46 µM] | – |
| O=[N+]([O-])c1cc(Cl)c(Cl)cc1Cl | -0.376% | – |
